Screening results as filed in PubChem BioAssay.
This is a sample that favours compounds with a hit; in the whole collection about 0.33% have one here.
FXIa single inh = inhibitors of human coagulation factor XIa; purified human FXIa, fluorogenic AMC substrate cleavage; inhibition, % at 10 µM; actives 0.3% (n = 33,000); P03951; AID 687;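 active = inhibition above 40% in the primary screen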
FXIIa single = blocks human coagulation factor XIIa activity. P00748. purified human FXIIa, AMC substrate fluorescence, 2 h. inhibition, % at 10 µM. actives 0.2% (n = 33,000). AID 701; in the data active = inhibition above about 30%
Target sequence (P00748 20-372 limits assumed): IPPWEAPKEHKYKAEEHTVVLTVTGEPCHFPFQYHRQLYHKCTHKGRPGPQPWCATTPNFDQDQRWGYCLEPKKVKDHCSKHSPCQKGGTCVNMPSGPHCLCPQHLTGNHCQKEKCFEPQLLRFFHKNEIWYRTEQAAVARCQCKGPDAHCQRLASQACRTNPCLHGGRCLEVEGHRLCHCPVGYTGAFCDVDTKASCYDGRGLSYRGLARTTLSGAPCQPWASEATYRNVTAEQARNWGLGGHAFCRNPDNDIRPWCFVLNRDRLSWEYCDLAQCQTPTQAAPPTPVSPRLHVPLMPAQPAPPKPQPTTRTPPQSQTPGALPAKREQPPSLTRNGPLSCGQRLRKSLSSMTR
Target sequence (P00748 373-615 limits assumed): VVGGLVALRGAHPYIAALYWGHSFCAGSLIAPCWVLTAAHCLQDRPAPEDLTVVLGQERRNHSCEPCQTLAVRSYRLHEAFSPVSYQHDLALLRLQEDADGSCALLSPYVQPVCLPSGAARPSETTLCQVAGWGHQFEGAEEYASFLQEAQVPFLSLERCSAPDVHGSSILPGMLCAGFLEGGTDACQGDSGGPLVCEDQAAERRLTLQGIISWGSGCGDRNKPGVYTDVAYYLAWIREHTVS
Each line names hits and unclear results; the compound was inactive in the other large screens.

O=C(Nc1nc2n(n1)C(c1ccccc1)C=C(c1ccccc1)N2)c1ccco1 (stereo not given)	none
COc1ccc(CC(=O)NCc2ccc3c(c2)OCO3)cc1	FXIa single inh 53
CCOC(=O)Cn1c(=O)c2c(nc(Br)n2Cc2ccccc2Cl)n(C)c1=O	none
CCn1c(SCC(=O)Nc2ccc(C)cc2)nnc1-c1ccc(O)cc1	none
O=C(c1cccc2ccccc12)n1nnc2ccccc21	FXIa single inh 48
COc1ccc(CCN2C(=O)C3CC(C)=C(C)CC3C2=O)cc1OC (stereo not given)	none
CCn1c(O)c(C=Nc2ccccc2)n(-c2ccccc2)c1=S	none
O=C(O)Cn1c(SCc2cccc3ccccc23)nc2ccccc21	none
CC(=O)NC1(c2cccc(F)c2)CCN(C(=O)Nc2ccc(C#N)cc2)CC1	none
COc1cc(/C=c2\sc3n(c2=O)CCCN=3)ccc1O	FXIa single inh 43
COc1cc(OC)cc(C(C(=O)NC2CCCCC2)N(C(=O)c2ccno2)c2ccccc2)c1 (stereo not given)	none
Cc1cc(=O)n(CNC(=O)c2ccccc2)c(=S)[nH]1	none
CCOC(=O)c1ccc2c(c1)nc(COc1ccc(OC)cc1)n2CC	none
Cc1cccc(NC(=O)CN(c2ccc(C(C)C)cc2)S(=O)(=O)c2c(C)nn(C)c2C)n1	none
Cc1ccc(C(=O)NC(Cc2c[nH]c3ccccc23)C(=O)O)cc1 (stereo not given)	none
COc1ccc(-n2cnnc2SCC(=O)Nc2nc(C)c(Cl)cc2Cl)cc1	none
Cc1ccc2cc3c(nc2c1)N(Cc1ccco1)CC3	none
Cc1cc(C)c(C#N)c(SCSCc2ccccc2)n1	none
Cc1cccc(N2CCN(CC(=O)Nc3ccc(-n4cnnn4)cc3)CC2)c1C	FXIa single inh 41
CC(=O)c1ccc(OC(=O)c2ccc(Br)o2)cc1	FXIIa single 50
Cc1cnc(C(=O)OCC(=O)NCc2ccccc2)cn1	FXIa single inh 41
CCOc1ccc(OCCOc2ncnc3ccccc23)cc1	none
Cn1c(SCC(=O)NC2CCCCC2)nnc1-c1cccc(N)c1	FXIa single inh 40
COc1ccc(CN2CC(C(=O)NCc3ccc4c(c3)OCO4)CC2=O)cc1 (stereo not given)	none
O=C(NCc1ccc2c(c1)OCO2)c1ccc(N2C(=O)C3CCCCC3C2=O)cc1 (stereo not given)	none
O=C(c1ccc2c(=O)n(C3CCCC3)c(=S)[nH]c2c1)N1CCc2ccccc21	none
COc1ccc(C(=O)n2nc(-c3ccccc3)nc2N)cc1OC	FXIIa single 62
COc1ccc(C2=CSC3=C(C(=O)c4cccc(S(=O)(=O)N(C)C)c4)CCN23)cc1	none
O=C(O)C[CH2][Ge](=[O])[O][Ge](=[O])[CH2]CC(=O)O	none
COCCN=C1Sc2nc3c(C)cccc3cc2CN1Cc1ccco1	FXIa single inh 43
O=C(c1ccccn1)N(Cc1ccco1)C1(C(=O)NC2CCCC2)CCCCC1	none
CCOC(=O)/C(C(C)=O)=C1/OC(=O)c2ccccc21	none
CC(Cc1cccs1)NC(=O)Nc1ccc(Cl)c(Cl)c1 (stereo not given)	none
O=C(Nc1nc2n(n1)C(c1ccc(Cl)cc1)CC(c1ccc(Cl)cc1)N2)c1ccco1 (stereo not given)	FXIIa single 46
C=CCn1c(=O)c2c(nc(Br)n2Cc2ccccc2Cl)n(C)c1=O	FXIa single inh 46
O=c1oc2c3c4c(cc2c2c1CCC2)OCCN4CCC3	none
CSc1ccccc1NC(=O)c1ccccc1N(Cc1ccccc1)S(C)(=O)=O	none
O=c1c(-c2cc3ccccc3o2)[n+]([O-])c2ccccc2n1OCc1ccccn1	FXIa single inh 40
CCOC(=O)c1c(C)[nH]c(C)c1C(=O)CSc1nnc(-c2ccncc2)n1Cc1ccccc1	none
Cc1ccc(OCc2nnc(SCC(=O)NC3CCCCC3)n2C)cc1	none
Cc1cccc(NC(=O)c2snc3c(=O)[nH]cnc23)c1	FXIa single inh 103
CCOC(=O)C1=C(N)Oc2c(c(=O)[nH]c3ccccc23)C1c1ccccc1 (stereo not given)	none
Cc1ccc(C(=O)n2nnc3ccccc32)cc1	FXIa single inh 97, FXIIa single 68
O=C(c1ccco1)N1CCN(S(=O)(=O)Cc2ccc(Cl)cc2)CC1	none
CNC(=O)COC(=O)c1[nH]c(C)c(C(C)=O)c1C	FXIa single inh 46
CCN(c1ccccc1)S(=O)(=O)c1ccc(N)c(OC)c1	none
COc1ccc(NS(=O)(=O)c2ccc3oc(SC4CCOC4=O)nc3c2)cc1 (stereo not given)	none
COc1ccccc1-n1cnnc1SCC(=O)Nc1nc(C)c(Cl)cc1Cl	FXIa single inh 43
CCS(=O)(=O)N1CCN(c2ccccn2)CC1	none
CC(O)CNC(=O)c1ccc(-c2nn(C)c(=O)c3ccccc23)cc1 (stereo not given)	none
O=C(Nc1ccc(-n2cnnn2)cc1)C1CCCCC1	none
Cc1ccc(OC(=O)c2ccc(Br)o2)cc1	none
O=C(Nc1ccccc1C(=O)N1CCOCC1)c1ccc(F)cc1	FXIa single inh 47
CCCCNC(=O)Cc1coc2ccc3ccccc3c12	none
CCOC(=O)CN1C(=O)c2ccccc2C1=O	none
CCc1cccc(NC(=O)c2snc3c(=O)[nH]cnc23)c1	none
COCCNC(=O)COC(=O)c1[nH]c(C)c(C(C)=O)c1C	none
COc1ccc(CCNC(=O)COC(=O)c2cnc(C)cn2)cc1	none
CCCCN(CC)C(=O)Cn1cnc2ccc(S(=O)(=O)N3CCC(C)CC3)cc2c1=O	none
Cc1cccc(S(=O)(=O)Nc2ccc(C)c3c2OC(C)(C)C3)c1	none
Cc1ccc(C2=N/C(=C\c3cccs3)C(=O)N2Nc2ccccc2)cc1	none
CC1=C(CC/C(C)=N/NC(N)=S)C(C)(C)CCC1	none
O=C(NC(C(=O)c1ccccc1)n1c(=O)cc[nH]c1=S)c1ccccc1 (stereo not given)	FXIa single inh 48
O=C1N=C(c2ccccc2)S/C1=C\c1cccs1	FXIIa single 46
CCn1c(SCC(=O)c2[nH]c(C)c(C(C)=O)c2C)nnc1-c1ccccc1	FXIa single inh 41
Cc1ccc(S(=O)(=O)N(CCC(=O)O)Cc2ccc(Cl)cc2)cc1	none
O=C(Nc1cccc(C(F)(F)F)c1)c1cccnc1N1CCN(c2ccccc2)CC1	none
O=C(COc1ccccc1Br)N1CCN(c2ccccc2)CC1	none
Cc1ccc(S(=O)(=O)NCC2CCC(C(=O)NCCCOC(C)C)CC2)cc1 (stereo not given)	none
COC(=O)C(Cc1c[nH]c2ccccc12)NC(C)=O (stereo not given)	FXIa single inh 103
CN(C)S(=O)(=O)c1ccc(S(=O)(=O)N2CCCC2)cc1	none
CCN(CC)C(=O)Oc1ccc2c(=O)c(-c3ccccc3)coc2c1	none
CN(c1ccc(C(=O)Nc2ccccc2C(=O)N2CCOCC2)cc1)S(C)(=O)=O	none
CCN(CC)CCNC(=O)C(C)c1nn(C)c(=O)c2ccccc12 (stereo not given)	FXIa single inh 42
Cc1onc(-c2c(Cl)cccc2Cl)c1C(=O)n1nnc2ccccc21	none
Cc1c(O)ccc(C(=O)CN2C(=O)c3ccccc3C2=O)c1O	FXIa single inh 59
CN(CCOc1ccccc1)c1ccc(S(=O)(=O)N2CCCCC2)cn1	FXIa single inh 41
CC1=NN(C(=O)Cc2ccc([N+](=O)[O-])cc2)C(O)(c2ccccc2)C1 (stereo not given)	none
COc1cc(/C=c2\sc3n(c2=O)C(c2ccccc2)C(c2ccccc2)=NN=3)ccc1O (stereo not given)	none
Cc1ccc(N(C(=O)c2ccccn2)C2(C(=O)NC3CCCC3)CCCCC2)cc1	FXIa single inh 42
COc1cc(C(N)=O)ccc1OCc1ccccc1	none
O=C(Oc1ccc2c(=O)c(Cl)coc2c1)c1cccnc1	FXIa single inh 59
